Source: publication PMC7826789 (International Journal of Molecular Sciences, 2021)

Assays:
Settings in all cases: Compound Concentration (nM):1000
AAK1 = test system: AAK1
[1] = test system: ABL1(E255K)-phosphorylated
[2] = test system: ABL1(F317I)-nonphosphorylated
[3] = test system: ABL1(F317I)-phosphorylated
[4] = test system: ABL1(F317L)-nonphosphorylated
[5] = test system: ABL1(F317L)-phosphorylated
[6] = test system: ABL1(H396P)-nonphosphorylated
[7] = test system: ABL1(H396P)-phosphorylated
[8] = test system: ABL1(M351T)-phosphorylated
[9] = test system: ABL1(Q252H)-nonphosphorylated
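Further: KINOMEscan scanMAX binding as percent activity remaining versus control; lower means stronger binding.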

Row | Structure (SMILES) | Percent Control (AAK1) | Percent Control [1] | Percent Control [2] | Percent Control [3] | Percent Control [4] | Percent Control [5] | Percent Control [6] | Percent Control [7] | Percent Control [8] | Percent Control [9]
1 | CC1=C(C(=O)Nc2ccc3[nH]ncc3c2)C(c2ccc3ccccc3c2)CC(=O)N1 (stereo not drawn) [GSK270822A] | 81% | 83% | 100% | 67% | 87% | 68% | 59% | 86% | 80% | 50%
2 | COc1cc(/C=N/Nc2ncnc3[nH]ncc23)ccc1O [GW578748X] | 34% | 0.8% | 100% | 37% | 56% | 23% | 0% | 1.3% | 0% | 0%
3 | NS(=O)(=O)c1ccc(N/N=C2\C(=O)Nc3ccc(C(=O)NCCc4c[nH]cn4)cc32)cc1 [GW300660X] | 100% | 100% | 100% | 77% | 98% | 100% | 93% | 100% | 100% | 99%
4 | COc1cc(C=NNc2ncnc3c2cnn3-c2ccccc2)ccc1O [GW513184X] | 91% | 15% | 92% | 92% | 100% | 91% | 4.7% | 26% | 25% | 8.4%
5 | COc1cc(N2CCN(C(C)C)CC2)ccc1Nc1nc(Nc2ccc(F)cc2C(=O)NC[C@@H](O)CO)c2cc[nH]c2n1 [GSK1392956A] | 64% | 100% | 100% | 87% | 95% | 49% | 97% | 100% | 97% | 100%
6 | Cl.c1ccc(Cc2nc3ccc(Nc4ncnc5ccccc45)cc3[nH]2)cc1 [GR269666A] | 100% | 100% | 100% | 88% | 100% | 92% | 86% | 100% | 100% | 98%
7 | COc1cc2ncn(-c3cc(O[C@H](C)c4ccccc4Cl)c(C(N)=O)s3)c2cc1OC [GSK237701A] | 29% | 81% | 100% | 86% | 92% | 71% | 20% | 78% | 56% | 46%
8 | COc1ccc2cc(-c3c(-c4ccncc4)nc(-c4ccc(S(C)(=O)=O)cc4C)n3C)ccc2c1 [SB-633825] | 83% | 80% | 100% | 65% | 83% | 74% | 58% | 78% | 81% | 63%
9 | Cl.O=C(O[C@H]1CN[C@H](C#Cc2cc3ncnc(Nc4ccc5c(cnn5Cc5ccccc5)c4)c3s2)C1)N1CCOCC1 [GSK200398A] | 87% | 88% | 89% | 85% | 100% | 52% | 80% | 90% | 100% | 84%
10 | CCS(=O)(=O)c1ccc(OC)c(Nc2ncc(-c3cccc(OC)c3)o2)c1 [GW580509X] | 100% | 5% | 90% | 40% | 45% | 6.2% | 1.4% | 7.9% | 6.5% | 6.8%
11 | CN(C)c1cc2c(Nc3ccc4c(cnn4Cc4ccccc4)c3)ncnc2cn1 [GW282974X] | 75% | 59% | 84% | 91% | 99% | 50% | – | 63% | 100% | 48%
12 | COc1cccc(-n2ncc3c(N/N=C/c4ccncc4)ncnc32)c1 [GW784752X] | 85% | 1.5% | 100% | 78% | 98% | 24% | 0% | 1.5% | 0% | 0%
13 | O=C(Nc1n[nH]c2nc(-c3ccc(O)cc3)c(Br)cc12)C1CC1 [SB-725317] | 79% | 26% | 100% | 80% | 100% | 100% | 1.9% | 28% | 33% | 7%
14 | COc1cc(C)c(N(C)C(=O)CN(C)C)cc1Nc1nc(Nc2cccc(F)c2C(N)=O)c2cc[nH]c2n1 [GSK2219385] | 94% | 95% | 55% | 97% | 100% | 56% | 51% | 99% | 100% | 62%
15 | Cl.O=C(Nc1ccc(Oc2ccc3[nH]c(NC(=O)c4ccco4)nc3c2)cc1)Nc1cc(C(F)(F)F)ccc1F [GW683134A] | 100% | 39% | 20% | 53% | 6.8% | 54% | 0.7% | 20% | 22% | 5.5%
16 | CCc1ccc(Oc2nccc(-c3c(-c4ccc(F)cc4)ncn3C3CCNCC3)n2)cc1 [SB-242719] | 100% | 63% | 87% | 80% | 100% | 98% | 77% | 67% | 98% | 68%
17 | CN1CCN(C(=O)c2ccc(NC(=O)Nc3ccc(N(C)c4ccnc(Nc5ccc(CS(C)(=O)=O)cc5)n4)cc3)cc2)CC1.Cl [GW830263A] | 19% | 38% | 96% | 69% | 51% | 34% | 1.4% | 32% | 20% | 6.1%
18 | O=C1Nc2ccc(C(=O)c3ccco3)cc2C1=Cc1cc(Cl)c(O)c(Cl)c1 [GW406108X] | 30% | 68% | 89% | 79% | 100% | 71% | 60% | 87% | 70% | 71%
19 | NS(=O)(=O)c1ccc(N/N=C2\C(=O)Nc3ccc(-c4cnco4)cc32)cc1 [GW276655] | 14% | 63% | 69% | 59% | 75% | 74% | 58% | 83% | 92% | 85%
20 | NS(=O)(=O)c1ccc(N/N=C2\C(=O)Nc3ccc(Cl)cc32)cc1 [GW280670X] | 94% | 100% | 99% | 96% | 100% | 100% | 81% | 100% | 100% | 81%

Row | Structure (SMILES) | Percent Control (AAK1) | Percent Control [1] | Percent Control [2] | Percent Control [3] | Percent Control [4] | Percent Control [5] | Percent Control [6] | Percent Control [7] | Percent Control [8] | Percent Control [9]
21 | COc1ccc2c(-c3ccnc(Nc4cccc(OC(F)(F)F)c4)n3)cnn2n1 [GW810372X] | 69% | 100% | 100% | 100% | 100% | 100% | 87% | 100% | 97% | 98%
22 | Cl.O=C(Nc1ccc(Oc2ccc3[nH]c(NC(=O)c4ccccc4)nc3c2)cc1)Nc1cc(C(F)(F)F)ccc1F [GW709042A] | 100% | 83% | 43% | 76% | 26% | 80% | 9.9% | 67% | 62% | 8%
23 | NS(=O)(=O)c1ccc(Nc2ncc(-c3ccccc3)o2)cc1 [GW572399X] | 94% | 81% | 99% | 87% | 86% | 100% | 35% | 87% | 83% | 78%
24 | CC1=C(C(=O)Nc2ccc3[nH]ncc3c2)C(c2ccc(Cl)c(Cl)c2)CC(=O)N1 (stereo not drawn) [GSK299115A] | 73% | 96% | 100% | 72% | 75% | 74% | 79% | 95% | 87% | 75%
25 | C/C(Nc1ccc(S(N)(=O)=O)cc1)=C1/C(=O)Nc2ccccc21 [GW335962X] | 67% | 82% | 88% | 83% | 100% | 89% | 72% | 91% | 82% | 76%
26 | C[C@@H](Oc1cc(-n2cnc3ccc(OC4CCN(C)CC4)cc32)sc1C(N)=O)c1ccccc1Cl [GSK579289A] | 62% | 44% | 52% | 87% | 100% | 78% | 43% | 56% | 80% | 46%
27 | COc1cc2ncnc(Nc3ccc4c(cnn4Cc4ccccc4)c3)c2cc1OC.Cl [GW282449A] | 100% | 100% | 100% | 81% | 93% | 60% | 80% | 100% | 100% | 96%
28 | CN(C)CCNC(=O)Nc1ccc(N(C)c2ccnc(Nc3ccc(CS(C)(=O)=O)cc3)n2)cc1.Cl [GW830900A] | 20% | 82% | 93% | 84% | 91% | 84% | 38% | 82% | 73% | 47%
29 | COc1ccccc1-c1cc(/C=C2\C(=O)Nc3ncc(Br)cc32)cc(Br)c1O [GW442130X] | 87% | 83% | 100% | 100% | 100% | 100% | 48% | 85% | 100% | 94%
30 | CC(C)COC(=O)c1ccc2c(c1)/C(=C/Nc1ccc(S(N)(=O)=O)cc1)C(=O)N2 [GW416981X] | 26% | 100% | 100% | 83% | 100% | 100% | 75% | 100% | 100% | 95%
31 | COC(=O)Nc1nc2ccc(Oc3ccc(NC(=O)Nc4cc(C(F)(F)F)ccc4F)cc3)cc2s1.Cl [GW693917A] | 100% | 28% | 4.5% | 36% | 3.6% | 14% | 0% | 15% | 12% | 0%
32 | COc1ccc(COc2ccc(Cc3cnc(N)nc3N)cc2OC)cc1 [GW632580X] | 94% | 75% | 99% | 95% | 100% | 93% | 88% | 86% | 85% | 88%
33 | NS(=O)(=O)c1ccc(N/N=C2\C(=O)Nc3ccc(C(=O)NCc4ccncc4)cc32)cc1 [GW300657X] | 29% | 79% | 85% | 81% | 92% | 54% | 63% | 82% | 91% | 78%
34 | Cl.O=S1CCN(Cc2ccc(-c3ccc4ncnc(Nc5ccc(OCc6ccccc6)c(F)c5)c4c3)o2)CC1 [GW576924A] | 100% | 100% | 100% | 96% | 100% | 70% | 99% | 100% | 100% | 100%
35 | CCn1c(-c2nonc2N)nc2c(C#CC(C)(C)O)nc(OCCNC)cc21.Cl [GSK949675] | 100% | 98% | 100% | 100% | 100% | 100% | 85% | 93% | 100% | 100%
36 | COc1ccc2[nH]c3c4[nH]c5ccc(OC)cc5c4c4c(c3c2c1)C(=O)NC4=O [GW296115X] | 53% | 64% | 87% | 73% | 84% | 75% | 34% | 65% | 68% | 28%
37 | Cc1cc(O)cc(C)c1/C=C/c1cncc(C(N)=O)c1 [GW435821X] | 100% | 6.8% | 90% | 32% | 37% | 9% | 4.9% | 14% | 15% | 7.9%
38 | COc1cccc(-c2c[nH]c3c(N/N=C/c4ccncc4)ncnc23)c1 [GW814408X] | 69% | 0.7% | 100% | 66% | 61% | 19% | 0% | 0.2% | 0.3% | 0%
39 | CCS(=O)(=O)c1ccc(OC)c(Nc2ncc(-c3cccc(F)c3)o2)c1 [GW621970X] | 100% | 6.7% | 98% | 51% | 47% | 5.4% | 1.1% | 9.3% | 6.6% | 4.5%
40 | Nc1ncnc2occ(-c3ccc(NC(=O)Nc4cc(C(F)(F)F)ccc4F)cc3)c12 [GW770249X] | 96% | 78% | 67% | 61% | 7.8% | 54% | 2.9% | 72% | 45% | 0%
